The panel holds about 83,000 compounds, 20% with a hit somewhere; the sample as a whole holds those more often.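 For each line, cells grew in 96-well plates with the test compound present at a single concentration for 48 hours.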 A number with no mark means an inactive call. The source made the active and inactive calls.

For the assay, the system named is ACHN renal. The assay can be described thus: NCI-60 one-dose screen, 48 h (100 = growth as untreated, 0 = no growth, -100 = all killed). The settings on record: 10 µM unless noted. The method, then: Growth inhibition of the ACHN human tumor cell line is measured as a screen for anti-cancer activity. Cells are grown in 96 well plates and exposed to the test compound for 48 hours. Compounds are tested at a single concentration, which is 10^-5 M for most compounds. The reported endpoint is percent growth (GI% or GIPRCNT), where numbers from 0 - 100% represent growth inhibition, and numbers from -100% - 0 represent cell death. For example, a value of 40 represents 60% growth inhibition. A value of 0 means no net growth occurred over the course of the experiment. A value of -40 indicates 40% of cells at the beginning of the experiment died by the end of the experiment. A value of -100 means all cells are dead at the end of the experiment.
NCI-60 Human Tumor Cell Lines Screen was performed using the standard one-dose NCI protocol, which is described in more detail at https://dtp.cancer.gov/discovery_development/nci-60/default.htm.
Compounds with GIPRCNT values below 10 were considered active. Activity score was based on GIPRCNT using the following formula: […]
Score is 0 for GIPRCNT values of 100 or above, 50 for GIPRCNT values of 0, and 100 for GIPRCNT values of -100.
With `COc1cc(C=Nc2oc(-c3ccccc3)c(-c3ccccc3)c2C#N)cc(CN2CCCCC2)c1O`, the growth was 99.6%.
Take `CC(C)C1=C[C@@]23CC[C@@H]4[C@](C)(CCC[C@@]4(C)C(=O)N4CCCNCC4)[C@H]2C[C@@H]1[C@H]1C(=O)CCC(=O)[C@H]13`: the growth was 92.1%.
Turning to `Cn1cc(C(=O)c2nc(-c3c[nH]c4ccc(Br)cc34)no2)c2cc(F)ccc21`, the growth is 89.6%.
Take `Cc1cc(N2CCN(c3ccnc4cc(Cl)ccc34)CC2)nc(N2CCOCC2)n1`: the growth is 86.1%.
Regarding `COc1ccc(/C=C\c2cc(OC)c(OC)c(OC)c2)cc1OC(=O)c1cccc(Cn2cc(CCOC(=O)[C@H](N)Cc3cn(C)c4ccccc34)nn2)c1`, the growth is 26.6%.
In the case of `COc1cc(C(=O)Oc2ccccc2OC(=O)c2cc(OC)c(OC)c(OC)c2)cc(OC)c1OC`, the growth is 93.9%.
For `CC(=O)c1nc2ccccc2n1CC(=O)c1cccc(Cl)c1`, the growth was 51.3%.
For the molecule `CCCCCCN(CCCCCC)C(=N)c1ccnc2ccccc12`, the growth was 53.2%.
Turning to `COc1cc2nc(N3CCCC3)nc(NCc3ccccc3)c2cc1OC`, the growth was 62.2%.
Consider `COc1ccc2c(c1)c(-c1nonc1-c1cn(C)c3ccccc13)cn2C`, for which the growth is 48.6%.
Then `CN1CCN(Cc2ccc(NC(=O)c3cncc(C#Cc4cncn5ccnc45)c3)cc2C(F)(F)F)CC1`, with 37.8%; and `N#Cc1nnn(-c2ccc(S(N)(=O)=O)cc2)c1NCC(=O)c1ccccc1`, with 99.5%.
`O=C1/C(=C/c2ccccc2)SC(=S)N1CCc1ccc(O)cc1`: the growth was 93.9%.
Take `N#CCCN=Nc1c(O)[nH]c2ccc(F)cc12`: the growth was 103%.
As for `O=C(O)c1ccc(N=CC(=O)c2ccc(-c3ccccc3)cc2)cc1`, the figure is 96.2%; as for `Cc1nc(/N=C(\N)NC(=O)Nc2cccc([N+](=O)[O-])c2)sc1C`, 92%; as for `COc1cc(-c2ccc3c(c2)NC(=O)/C3=C\c2ccc[nH]2)ccc1O`, 11.6%.
Turning to `CSc1nc(Nc2cccc(NC(=O)CCl)c2)c(C#N)c(-c2cccc([N+](=O)[O-])c2)n1`, the growth is 84.2%.
As for `O=S(=O)(Nc1ccc(Br)c(Cl)c1)c1ccc(-c2cnc(C3CC3)o2)cc1`, the growth was 46.4%.
As to `COc1ccc(Nc2c3c4c(cccc4[nH]c2=O)C(=O)c2ccccc2-3)cc1`, the growth was 24.2%.
With `Cc1cc(C)nc(SC2=C(Nc3ccc(O)cc3)C(=O)N(Cc3ccccc3)C2=O)n1`, the growth was 93.4% [40 µM].
Then `C=C1c2nc3ccccc3n2C=C(c2ccc(OC)cc2)N1Cc1ccccc1`, with 96.2%; and `CC[N+](CC)=c1sc2c(s1)C(c1ccc(Cl)cc1)Oc1ccc(Cl)cc1-2` (stereo not given), with 88.5%; and `C=C(C)C(=O)Nc1ccc(NC(C)C)cc1`, with 125%.
`Cc1[nH]c(-c2ccc3cc[nH]c3c2)c2c1C(=O)CCCC2`: the growth is 41.2%.
Take `CCOC(=O)c1sc(Nc2ccc(Cl)cc2)nc1C`: the growth was 14.3%.
For `Nc1n[nH]c2ccc([C@@H]3Nc4ccc5cn[nH]c5c4[C@H]4C5CCC(C5)[C@@H]34)cc12` (stereo not given in full), the growth was 39.2%.
Regarding `O=C1/C(=C/c2ccccc2O)N=C2SCCCN12`, the growth was 98.4%.
Take `COc1cc(/C=C/c2cc(/C=C/c3ccc(O)c(OC)c3)n(-c3c(Cl)cccc3Cl)c(=O)n2)ccc1O`: the growth is 37.8%.
`O=C1/C(=C/c2ccc(OCCCOc3ccc(Cl)cc3)cc2)N=C2SCCCN12`: the growth is 74.5%.
Regarding `Cc1ccc(O)c(N2C(=NCc3ccco3)NS(=O)(=O)c3cnccc32)c1`, the growth was 106%.
`CC1=CC(C)(C)Nc2ccc(Cc3ccc4c(c3)C(C)=CC(C)(C)N4)cc21`: the growth was 93.8%.
Take `O=[N+]([O-])c1ccc2c(c1)Cc1cc(F)ccc1-2`: the growth was 103%.
Regarding `COc1cccc(/C=N/NC(=O)c2ccccc2Nc2ccnc(C(F)(F)F)c2)c1O`, the growth is 5.22% (active).
Turning to `Nc1ccn(-c2ccc(Br)cc2)c(=O)n1`, the growth is 111%.
As for `O=C1c2cc3c(cc2-c2c1c1ccc(F)cc1c(=O)n2CCCNCCO)OCO3`, the growth was -52.7% (active).
Consider `O=C(Nc1ccc(Cl)cc1)c1cc2cc(F)ccc2cc1O`, for which the growth is 3.91% (active).
`O=C(/C=C/c1ccccc1)c1ccc(O)c(CN2CCN(c3cc4c(cc3F)c(=O)c(C(=O)O)cn4C3CC3)CC2)c1`: the growth is 14.4%.
On to `Cn1ncc2c(=O)nc3c(-c4ccccc4)n[nH]n3c21`, for which the growth was 116%.
Consider `COc1ccc(-c2nc(SCC(=O)Nc3ccc(C(=O)/C=C/c4ccc(Cl)cc4)cc3)[nH]c(=O)c2C#N)cc1`, for which the growth was 98.9%.
